Results reported in PubChem BioAssay (NCI).
Compounds without any hit were thinned out: in the full panel of roughly 79,000, 15% have a hit. Calls of active or inactive are those of the source. No stated cut-off is given here; in the data, active means growth inhibition above about 70%; inactive means the rest.

Legend:
[1] = NCI Yeast Anticancer Drug Screen. Data for the mec2-1 strain (AID 157); conditions: S. cerevisiae mec2-1 strain, hits give high values
Procedure, shortened: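 Yeast mec2-1 mutant treated with compound. Readout: growth inhibition vs vehicle controls.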

[2] = NCI Yeast Anticancer Drug Screen. Data for the rad14 strain (AID 159);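 further: 0% = growth of vehicle-treated control cultures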; conditions: S. cerevisiae rad14 strain growth inhibition, hits give high values
Procedure, shortened: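 Test compounds were applied to a repair-deficient yeast strain. Its growth was then compared with that of cultures given vehicle alone, and inhibition was expressed relative to those controls.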

[3] = NCI Yeast Anticancer Drug Screen. Data for the sgs1 mgt1 strain (AID 161);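 further: 0% = growth of cultures given vehicle only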; conditions: S. cerevisiae sgs1 mgt1 strain, hits give high values
Procedure, shortened: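 Mutant yeast exposed to compound; growth scored against vehicle-only wells.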

[4] = NCI Yeast Anticancer Drug Screen. Data for the CLN2oe strain (AID 163);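 further: 0% = growth of vehicle-only control cultures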; conditions: S. cerevisiae CLN2oe strain, hits give high values
Procedure, shortened: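 Read-out: yeast growth inhibition, expressed relative to vehicle-only controls. The strain bears an engineered cell-cycle alteration.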

[5] = NCI Yeast Anticancer Drug Screen. Data for the cln2 rad14 strain (AID 165);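 further: 0% = growth equal to vehicle treated cultures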; conditions: S. cerevisiae cln2 rad14 strain, hits give high values
Procedure, shortened: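 cln2 rad14 yeast strain; compound exposure; growth inhibition read vs vehicle controls.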

[6] = NCI Yeast Anticancer Drug Screen. Data for the bub3 strain (AID 167); conditions: S. cerevisiae bub3 mutant strain, hits give high values
Procedure, shortened: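 Yeast carrying a defined mutation is treated with each compound, and growth is compared with that of vehicle-exposed cells to give inhibition.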

[7] = NCI Yeast Anticancer Drug Screen. Data for the wt2 strain (AID 169);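 further: 0% = growth of vehicle-treated yeast cultures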; conditions: S. cerevisiae wt2 strain growth inhibition, hits give high values
Procedure, shortened: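 Read-out: growth inhibition versus vehicle-treated control cultures after compound exposure of the yeast strain.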

[8] = NCI Yeast Anticancer Drug Screen. Data for the mlh1 strain (AID 171);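 further: 0% = growth of vehicle-treated control cultures of the same strain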; conditions: S. cerevisiae mlh1 strain growth inhibition, hits give high values
Procedure, shortened: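 Read-out: growth inhibition versus vehicle controls. Strain: engineered yeast with a defined DNA repair or cell cycle defect, compound-treated.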

[9] = NCI Yeast Anticancer Drug Screen. Data for the sgs1 strain (AID 173);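 further: 0% = growth of vehicle-only control cultures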; conditions: S. cerevisiae sgs1 mutant, hits give high values
Procedure, shortened: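 Read-out: yeast growth inhibition relative to vehicle controls, following compound exposure of a strain with a defined DNA repair/cell cycle alteration.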

[10] = NCI Yeast Anticancer Drug Screen. Data for the mlh1 rad18 strain (AID 175); conditions: S. cerevisiae mlh1 rad18 strain growth inhibition, hits give high values
Procedure, shortened: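 Yeast w/ defined DNA-repair lesions; compound exposure; growth vs vehicle controls → % inhibition.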

[11] = NCI Yeast Anticancer Drug Screen. Data for the rad18 strain (AID 177); conditions: S. cerevisiae rad18 mutant growth inhibition, hits give high values
Procedure, shortened: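 Readout: growth inhibition vs vehicle controls. Cells: genetically altered yeast strain, DNA repair defect.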

[12] = NCI Yeast Anticancer Drug Screen. Data for the rad52 strain (AID 147);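 further: 0% = growth of vehicle-treated control cultures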; conditions: S. cerevisiae rad52 mutant growth inhibition, hits give high values
Procedure, shortened: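 Read-out: growth inhibition versus vehicle-treated controls. Cells were a DNA repair-deficient yeast strain treated with compounds.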

[13] = NCI Yeast Anticancer Drug Screen. Data for the wt1 strain (AID 149);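 further: 0% = growth of vehicle-treated wt1 cultures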; conditions: S. cerevisiae wt1 strain (SPY 50644) growth inhibition, hits give high values
Procedure, shortened: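 wt1 yeast, compound-treated; % growth inhibition vs vehicle control.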

[14] = NCI Yeast Anticancer Drug Screen. Data for the rad50EPP+ strain (AID 151);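 further: 0% = growth of vehicle-treated control cultures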; conditions: S. cerevisiae rad50 mutant strain, hits give high values
Procedure, shortened: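 Growth inhibition read against vehicle controls in rad50EPP+ yeast, a strain altered in DNA damage repair, after compound exposure.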

[15] = NCI Yeast Anticancer Drug Screen. Data for the rad50 strain (AID 155);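 further: 0% = growth of vehicle-only cultures of the same strain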; conditions: S. cerevisiae rad50 strain growth inhibition, hits give high values
Procedure, shortened: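 Genetically altered yeast (DNA repair pathway); compound treatment; growth inhibition vs vehicle ctrl.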

[16] = at 5.0 µM (retest, dose inferred, filed as 0.5)
[17] = at 50.0 µM (retest, dose inferred, filed as 5.0)

Measured: growth inhibition

CC(C)(C)c1ccc2c(c1)C(=O)c1ccccc1C2=O
inactive: [1]; at 100.0 µM -5% | [2]; at 1.2 µM 1% | [2]; at 3.7 µM -13% | [2]; at 11.0 µM -6% | [2]; at 33.0 µM 2% | [2]; at 100.0 µM 13% | [3]; [16] 9% | [3]; [17] 20% | [3]; at 50.0 µM 0.45% | [4]; at 1.2 µM -11% | [4]; at 3.7 µM -12% | [4]; at 11.0 µM -14% | [4]; at 33.0 µM -13% | [4]; at 100.0 µM -12% | [5]; [16] -7% | [5]; [17] 0% | [5]; at 50.0 µM -6.45% | [6]; at 1.2 µM 4% | [6]; at 3.7 µM 24% | [6]; [16] 25% | [6]; at 11.0 µM 65% | [7]; at 1.2 µM 1% | [7]; at 3.7 µM 6% | [7]; at 11.0 µM 10% | [7]; at 33.0 µM 10% | [7]; at 100.0 µM 25% | [8]; at 1.2 µM -15% | [8]; at 3.7 µM -10% | [8]; at 11.0 µM -10% | [8]; at 33.0 µM -10% | [8]; at 100.0 µM 12% | [9]; at 1.2 µM -13% | [9]; at 3.7 µM -7% | [9]; at 11.0 µM 0% | [9]; at 33.0 µM 5% | [9]; at 100.0 µM 17% | [10]; [16] 5% | [10]; [17] 26% | [10]; at 50.0 µM -4.9% | [11]; at 1.2 µM -11% | [11]; at 3.7 µM -9% | [11]; at 11.0 µM -6% | [11]; at 33.0 µM -6% | [11]; at 100.0 µM -14%
active: [6]; at 33.0 µM 78% | [6]; [17] 85% | [6]; at 50.0 µM 89% | [6]; at 100.0 µM 91%

O=C1c2ccccc2-c2cc3ccccc3c(=O)n21
inactive: [12]; at 1.2 µM 32% | [12]; at 3.7 µM 64% | [13]; at 1.2 µM -21% | [13]; at 3.7 µM 0% | [13]; at 11.0 µM 31% | [13]; at 33.0 µM 58% | [13]; at 100.0 µM 51% | [14]; at 1.2 µM 41% | [15]; at 1.2 µM 32% | [15]; at 3.7 µM 64% | [15]; [16] 1% | [1]; at 1.2 µM 13% | [1]; at 3.7 µM 19% | [1]; [16] -14% | [1]; at 11.0 µM 48% | [1]; [17] 41% | [3]; [16] 9% | [3]; [17] 46% | [4]; at 1.2 µM 1% | [4]; at 3.7 µM 4% | [4]; at 11.0 µM 23% | [4]; at 33.0 µM 51% | [4]; at 100.0 µM 68% | [5]; [16] 22% | [5]; [17] 15% | [5]; at 50.0 µM 14.3% | [6]; at 1.2 µM 3% | [6]; at 3.7 µM 2% | [6]; [16] -2% | [6]; at 11.0 µM 10% | [6]; at 33.0 µM 68% | [6]; [17] 56% | [7]; at 1.2 µM 4% | [7]; at 3.7 µM 9% | [7]; at 11.0 µM 31% | [8]; at 1.2 µM 4% | [8]; at 3.7 µM 19% | [8]; at 11.0 µM 66% | [8]; at 100.0 µM 63% | [9]; at 1.2 µM 22% | [9]; at 3.7 µM 14% | [9]; at 11.0 µM 47% | [10]; [16] -13% | [10]; [17] 63% | [11]; at 1.2 µM -22% | [11]; at 3.7 µM -17% | [11]; at 11.0 µM 28% | [11]; at 33.0 µM 63% | [11]; at 100.0 µM 59%
active: [12]; at 11.0 µM 91% | [12]; at 33.0 µM 93% | [12]; at 100.0 µM 87% | [14]; at 3.7 µM 76% | [14]; at 11.0 µM 90% | [14]; at 33.0 µM 92% | [14]; at 100.0 µM 80% | [15]; at 11.0 µM 88% | [15]; at 33.0 µM 89% | [15]; [17] 92% | [15]; at 50.0 µM 91.7% | [15]; at 100.0 µM 84% | [1]; at 33.0 µM 70% | [1]; at 50.0 µM 85.3% | [1]; at 100.0 µM 77% | [3]; at 50.0 µM 81% | [6]; at 50.0 µM 84.5% | [6]; at 100.0 µM 72% | [7]; at 33.0 µM 73% | [7]; at 100.0 µM 73% | [8]; at 33.0 µM 74% | [9]; at 33.0 µM 76% | [9]; at 100.0 µM 77% | [10]; at 50.0 µM 81%

CC1CN(/N=C\c2ccc([N+](=O)[O-])o2)C(=O)O1 (centres undefined)
inactive: [12]; at 1.2 µM 1% | [12]; at 3.7 µM 3% | [12]; at 11.0 µM 9% | [12]; at 33.0 µM 19% | [12]; at 100.0 µM 59% | [13]; at 1.2 µM -2% | [13]; at 3.7 µM -2% | [13]; at 11.0 µM -2% | [13]; at 33.0 µM 1% | [13]; at 100.0 µM 10% | [14]; at 1.2 µM 0% | [14]; at 3.7 µM -1% | [14]; at 11.0 µM 4% | [14]; at 33.0 µM 15% | [14]; at 100.0 µM 48% | [15]; at 1.2 µM 9% | [15]; at 3.7 µM 46% | [15]; [16] 8% | [15]; at 11.0 µM 32% | [15]; at 33.0 µM 24% | [15]; [17] 53% | [1]; at 1.2 µM 2% | [1]; at 3.7 µM 4% | [1]; [16] -25% | [1]; at 11.0 µM 6% | [1]; at 33.0 µM 12% | [1]; [17] 46% | [1]; at 50.0 µM 20.6% | [1]; at 100.0 µM 45% | [2]; at 1.2 µM 0% | [2]; at 3.7 µM -3% | [2]; at 11.0 µM -2% | [2]; at 33.0 µM 10% | [2]; at 100.0 µM 47% | [3]; [16] 27% | [4]; at 1.2 µM -7% | [4]; at 3.7 µM -6% | [4]; at 11.0 µM -3% | [4]; at 33.0 µM -7% | [4]; at 100.0 µM -6% | [5]; [16] -3% | [5]; [17] 45% | [5]; at 50.0 µM 18.9% | [6]; at 1.2 µM -1% | [6]; at 3.7 µM 3% | [6]; [16] -8% | [6]; at 11.0 µM 0% | [6]; at 33.0 µM 2% | [6]; [17] 14% | [6]; at 50.0 µM 14.1% | [6]; at 100.0 µM 9% | [7]; at 1.2 µM -3% | [7]; at 3.7 µM 6% | [7]; at 11.0 µM -3% | [7]; at 33.0 µM -1% | [7]; at 100.0 µM 18% | [8]; at 1.2 µM 0% | [8]; at 3.7 µM -2% | [8]; at 11.0 µM -1% | [8]; at 33.0 µM 3% | [8]; at 100.0 µM 16% | [9]; at 1.2 µM 7% | [9]; at 3.7 µM 11% | [9]; at 11.0 µM 27% | [9]; at 33.0 µM 56% | [10]; [16] 18%
active: [15]; at 50.0 µM 75.7% | [15]; at 100.0 µM 72% | [3]; [17] 83% | [3]; at 50.0 µM 86.1% | [9]; at 100.0 µM 87% | [10]; [17] 71% | [10]; at 50.0 µM 85.8% | [11]; at 1.2 µM 78% | [11]; at 3.7 µM 85% | [11]; at 11.0 µM 88% | [11]; at 33.0 µM 93% | [11]; at 100.0 µM 97%
